Laboratory results: the supplement of paper PMC3334620
Whole data set: some 33,000 sequences, median “E-score (-0.5 to 0.5)” near -0.035, cut for the highest 2% near 0.34. Many of the other results were omitted from the sample, so the highest values are more common in it than they were.

The sequences below were run against T1, Mot3 (UniProt P54785) (assay: PBM E-score (8-mer binding enrichment) (E-score (-0.5 to 0.5)); higher = stronger / more preferred TF binding). Conditions: protein concentration: 200 nM; construct: GST-full length.
T1 sequence: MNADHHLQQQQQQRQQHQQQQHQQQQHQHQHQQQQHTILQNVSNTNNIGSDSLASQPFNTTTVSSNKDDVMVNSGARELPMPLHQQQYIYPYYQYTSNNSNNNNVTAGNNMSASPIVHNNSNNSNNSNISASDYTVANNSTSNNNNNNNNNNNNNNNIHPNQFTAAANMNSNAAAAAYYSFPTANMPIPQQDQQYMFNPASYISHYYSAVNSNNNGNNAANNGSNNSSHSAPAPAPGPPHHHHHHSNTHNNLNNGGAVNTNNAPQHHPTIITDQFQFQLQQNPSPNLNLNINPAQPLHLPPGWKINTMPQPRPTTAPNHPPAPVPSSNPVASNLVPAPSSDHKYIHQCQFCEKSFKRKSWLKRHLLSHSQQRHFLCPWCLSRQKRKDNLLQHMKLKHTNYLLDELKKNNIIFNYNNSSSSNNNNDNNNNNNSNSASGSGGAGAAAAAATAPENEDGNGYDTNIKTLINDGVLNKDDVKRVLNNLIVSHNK
Procedure, shortened: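 E-scores (a modified Wilcoxon-Mann-Whitney statistic) were assigned by the Universal PBM Analysis Suite to every ungapped eight-base word pooled with its reverse complement. The input came from universal all-10-mer Agilent arrays made double-stranded by primer extension and probed with GST-tagged yeast transcription factors at about 100-200 nM. Fluorescent anti-GST detected bound protein, and masliner normalised the scans.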

Sequence | PBM E-score
CGGCAAAC | -0.217
AGTGTAAA | 0.28
ATAGGCAA | 0.486
GGTTAAAA | 0.194
GTGAAGTA | 0.0411
AATAAGGA | 0.0872
CTGTACAC | 0.265
CTCGGCTA | -0.0141
ACACGGTG | 0.335
ACGCAAGG | 0.153
CGTTCCTC | 0.167
CACACGAA | 0.165
GTTCCTAA | 0.431
TGGAAGAA | 0.00562
GTGGCCTA | 0.0303
CGCACATA | -0.146
CTTACACA | 0.3
GGGCAATA | -0.132
CTACGCTC | -0.0123
CCTGTGTA | 0.357
ACACTGAT | -0.138
CTGTAAAC | 0.295
CCTGTGCG | 0.185
AATTAAAT | 0.124
ATGCCTGA | 0.376
GTAGGTTA | 0.22

Sequence | PBM E-score
AGAAGGTG | -0.0242
CGCACGAC | -0.0534
GTTTTACA | 0.371
GAGGCACC | 0.463
AAAAGGAC | 0.171
ATACATAC | 0.28
GACTGCTA | -0.251
ATTTACAC | 0.412
ATGTGTAG | 0.303
GATGCTAC | -0.122
AGTGTACA | 0.273
AATTACAT | 0.419
CAGGCATG | 0.358
ACCAGCGT | -0.0988
ACGTAACG | 0.0865
GATGTCGA | 0.215
CTGAACAG | -0.0714
ACTGGTGG | -0.246
CACAGGAC | -0.175
AGGTAAAT | 0.318
ATGCTCTG | -0.203
GCGTTTCC | 0.0476
GGACTACA | 0.102
AATGTTAA | 0.279
AGCAGTCA | 0.0249
CCCTACAC | 0.187

Sequence | PBM E-score
ACACGGGA | 0.29
AGTACACG | 0.357
TGAAGGAA | 0.434
AGGCAACT | 0.484
GAAGGCTA | 0.0397
AATCTCTA | -0.0669
CACACGAC | 0.0741
CTAACCCA | -0.0185
ATCTTCAT | -0.0494
CCCGAAGG | -0.0155
GACAGGCC | -0.139
ATCGTGTC | 0.247
GAGGCAGC | -0.0844
AGCAGGGA | -0.167
GGAGGCGA | -0.194
TACATGCA | 0.361
AAAAGGCT | 0.0632
AAATGTAA | 0.346
CTTGCATC | -0.16
ACACTACC | -0.089
AGGGCAAG | 0.13
AGGCAATG | 0.476
CTGCCTCC | -0.215
AGTGGGAT | -0.0984
ACTCTACA | 0.174
CTACATGC | 0.355

Sequence | PBM E-score
CACAGGTA | 0.352
CGACTTGC | -0.263
AATGCCGA | -0.249
AGCGACTC | -0.134
ACAGCGGC | -0.112
ACGCCTAC | 0.0133
ATACTTAA | 0.173
GAGGCACA | 0.47
AAGGCTGC | -0.00639
TACATATA | 0.317
TGGCCACA | -0.096
GGGTACAA | -0.012
ACTGTGTC | 0.112
AAGATGTA | 0.194
GTATGTAA | 0.404
CATGTAAG | 0.398
ATTCTCTC | -0.103
AGTGCCAA | -0.0129
CCAACCAC | 0.083
AGGTGTAA | 0.26
AGTAGGAA | 0.403
CAAACGTG | 0.0815
ACTATGTC | 0.104
CAGAGGCA | 0.299
AGTGATAG | 0.0766
ATCAACTG | -0.0772

Sequence | PBM E-score
ACTGGGCG | -0.198
GTAAGGCA | 0.464
CTGTAAAA | 0.302
CAAAGGAG | -0.0795
ACAACGTG | 0.114
ACAGGCTC | 0.404
AAATGCCT | 0.377
CGTAGCCA | -0.208
CGCGTGTC | 0.196
GCACCTCC | -0.215
AACACACG | 0.266
TAACATAA | 0.341
CACATACA | 0.239
ATGGAACA | -0.111
CAAACGCC | -0.143
CATAGTGC | 0.117
CCGGCAAG | -0.0693
ACCGTGTG | 0.175
GTTGTTAA | 0.275
CGCATGTC | 0.146
TAGGAGCA | 0.0656
GTGTACAA | 0.325
AAGAGGCA | 0.391
CACAGGTC | -0.272
GGCACCTA | 0.357
AGAAGGCG | 0.27

Sequence | PBM E-score
CGTAAAAA | 0.258
AATTACCC | -0.0825
ATACACAA | 0.324
GGAGGAAA | 0.0847
GTTGCCCA | 0.103
GTGCGTAA | 0.356
ATCATGTC | 0.245
CAGCAACC | -0.184
ATATGCGC | 0.0367
CTTCTAAC | -0.0665
ACAGGCTG | 0.0165
AACCTGGG | 0.0477
CCGTTGTA | 0.125
ATGCGTAA | 0.32
AACAGGCA | 0.484
CCGGTACG | -0.199
AATAGGTC | 0.0378
TAAGGAGA | -0.0944
AAGAACTG | -0.196
ACCCTTTA | 0.167
CAGGAACC | 0.46
ACTGCGGC | -0.227
ACATGTAT | 0.357
GGAGGCAA | 0.437
AAAGGCAA | 0.486
CGGCATCA | -0.0726

Sequence | PBM E-score
ACCTAGGT | 0.124
AGAGGAAA | 0.0488
AGGGAACC | 0.00909
CATGTCGG | 0.222
ACATGCCA | 0.304
CCGCTAAC | -0.0566
AGATGTTA | 0.158
AAGGCAAT | 0.479
AGTGTTAG | 0.0278
ACACGCTA | 0.356
AGGCCTGA | -0.288
GCCACAGA | -0.0635
TATTCACA | 0.221
GAAGGCGC | 0.362
ACTGCCTA | 0.199
CCATCTGC | -0.272
AACCAGGT | -0.172
TCTCAGAA | -0.0878
GGGTAATA | 0.17
AACAGGTA | 0.269
